The values that follow come from PubChem BioAssay (Tox21).

SMILES strings stand for the structures. A number with no mark means an inactive call. Records with an inconclusive call do not appear. Active and inactive are the calls of the source. Unless noted, calls follow the shape of the full dose curve.
% is scaled to controls: 0 for no effect and ±100 for the full control effect.

Tested on in the first assay: not listed separately
Description: qHTS assay to identify small molecule agonists of the sonic hedgehog signaling (Shh) pathway (AID 1259368).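 Also: NIH/3T3-derived 3T3Gli1-Luc cells carrying a stable Gli1-driven firefly luciferase reporter; nearly all actives have a fitted effect of over 15% in size.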 Conditions: NIH/3T3 Gli1-Luc reporter, luciferase, 24 h, active compounds read high; series mostly up to 92.4 µM; activity change: at the top concentration. Summed up: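 Stable NIH/3T3 Gli1-Luc reporter clone; 24 hr cpd exposure after a 4 hr settling period; luminescence endpoint.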
(In general: In qHTS, concentration-response curves come from the screen itself.)
Consider `CNC(=O)Oc1ccc(N(C)C)c(C)c1`, for which the “activity change” value was 0.637%.

With `CCC1(c2ccccc2)C(=O)NC(=O)NC1=O`, the “activity change” value is 0.4%.

Turning to `COC(=O)c1ccccc1S(=O)(=O)NC(=O)Nc1nc(C)cc(C)n1`, the “activity change” value is -0.544%.

On to `COc1cc(OC)nc(NC(=O)NS(=O)(=O)c2ncccc2C(=O)N(C)C)n1`, for which the “activity change” value is -0.0034%.

For the compound `ClCC(Cl)Cl`, the “activity change” value was 0.225%.

As for `Clc1cccc(N2CCNCC2)c1`, the “activity change” value was -0.149% [at 42.5 µM].

With `CCOP(=S)(OCC)SCSP(=S)(OCC)OCC`, the “activity change” value was 0.633%.

Turning to `COc1cc2c(cc1OC)[C@@]13CCN4CC5=CCO[C@H]6CC(=O)N2[C@H]1[C@H]6[C@H]5C[C@H]43`, the “activity change” value is -0.889%.

As for `CCS(=O)(=O)CCSP(=O)(OC)OC`, the “activity change” value is 2.37%.

Consider `O=C1CN2CCOC2(c2ccccc2Cl)c2cc(Cl)ccc2N1` (stereo unspecified), for which the “activity change” value was -0.303% [at 42.5 µM].

Turning to `CCOP(=O)(N=C1SCCS1)OCC`, the “activity change” value is 0.339%.

For `N#CC(CCc1ccc(Cl)cc1)(Cn1cncn1)c1ccccc1` (stereo unspecified), the “activity change” value is -13.4%.

For `COc1cccc2c1cc([N+](=O)[O-])c1c(C(=O)O)cc3c(c12)OCO3`, the “activity change” value is -21.3%.

As for `CC(C)(C)C(=O)C(Oc1ccc(Cl)cc1)n1cncn1` (stereo unspecified), the “activity change” value is 1.01%.

For the compound `CC(=O)CC(c1ccc(Cl)cc1)c1c(O)c2ccccc2oc1=O` (stereo unspecified), the “activity change” value was -2.44%.

In the case of `CC(=O)C(Cl)Cl`, the “activity change” value is -0.0896%.

Take `ClC(Cl)C(Cl)Cl`: the “activity change” value was 4.4%.

With `COc1cc(OC)nc(Sc2cccc(Cl)c2C(=O)O)n1`, the “activity change” value was 0.064%.

For `COc1cc(OC)nc(NC(=O)NS(=O)(=O)c2ncccc2OCC(F)(F)F)n1`, the “activity change” value is 0.601%.

Take `[O]=[Cd]`: the “activity change” value is 0.502%.

For `C=CCC1=C(C)[C@@H](OC(=O)[C@@H]2[C@@H](C=C(C)C)C2(C)C)CC1=O`, the “activity change” value is -12.8%.

In the case of `N#CCNCC#N`, the “activity change” value is 0.869%.

In the case of `CCCSC(=O)Cl`, the “activity change” value is -0.443%.

On to `CCC(Cl)[N+](=O)[O-]` (stereo unspecified), for which the “activity change” value was -0.398%.

As to `O=[N+]([O-])c1cc(Cl)c(Cl)c(Cl)c1`, the “activity change” value is 1.8%.

`Nc1cc2c3c(c1)C(c1ccccc1)=N[C@@H](NC(=O)c1cccnc1)C(=O)N3CC2`: the “activity change” value was -0.808%.

As for `CC(C)NCC(O)c1ccc(N)c(C#N)c1` (stereo unspecified), the “activity change” value is 0.265% [at 42.5 µM].

Turning to `Cc1cc(C)nc(Nc2ccccc2)n1`, the “activity change” value is 0.717%.

Turning to `C(CCOCC1CO1)COCC1CO1` (stereo unspecified), the “activity change” value was 0.0716%.

With `Cc1ncsc1CCCl`, the “activity change” value was 0.343% [at 42.5 µM].

As to `C[C@H]1CCC[C@H](O)CCCCCc2cc(O)cc(O)c2C(=O)O1`, the “activity change” value is -1.63%.

In the case of `CNC(=O)Oc1cccc(C(C)C)c1`, the “activity change” value was -0.149%.

With `N#Cc1ccncc1`, the “activity change” value was 0.153%.

With `CCC(C)n1c(=O)[nH]c(C)c(Br)c1=O` (stereo unspecified), the “activity change” value was -1.84%.

Regarding `Fc1ccc(C2(Cn3cncn3)OC2c2ccccc2Cl)cc1` (stereo unspecified), the “activity change” value is -0.472%.

As for `O=C(Oc1ccc(Br)cc1)N1CCN2CCC1CC2`, the “activity change” value was 0.751%.

Take `CCOP(=S)(OCC)Oc1nc(Cl)n(C(C)C)n1`: the “activity change” value was 0.458%.

`CC(=O)CCc1ccc2c(c1)OCO2`: the “activity change” value is 0.698%.

Tested on in the next assay: not listed separately
Briefly: qHTS assay to identify small molecule antagonists of the sonic hedgehog signaling (Shh) pathway (AID 1259369). Also: nearly all actives have a fitted effect of over 45% in size. Also: potency is read from the fitted curve at half-maximal effect. The following applies: NIH/3T3 Gli1-Luc reporter, Shh antagonist, luminescence 24 h; series mostly up to 92.4 µM; activity change, negative = inhibition: at the top concentration. The method, boiled down:
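Gli1 transcriptional reporter (firefly Luc) in NIH/3T3 background, conditioned-medium activated. 24hr exposure, luminescence endpoint.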
On to `CNC(=O)Oc1ccc(N(C)C)c(C)c1`, for which the “activity change, negative = inhibition” value was 7.54%.

In the case of `CCC1(c2ccccc2)C(=O)NC(=O)NC1=O`, the “activity change, negative = inhibition” value is 0.643%.

For the compound `COC(=O)c1ccccc1S(=O)(=O)NC(=O)Nc1nc(C)cc(C)n1`, the “activity change, negative = inhibition” value is 7.17%.

For the compound `COc1cc(OC)nc(NC(=O)NS(=O)(=O)c2ncccc2C(=O)N(C)C)n1`, the “activity change, negative = inhibition” value is 33.1%.

For `ClCC(Cl)Cl`, the “activity change, negative = inhibition” value is -5.88%.

For the compound `Clc1cccc(N2CCNCC2)c1`, the “activity change, negative = inhibition” value was -8.72% [at 42.5 µM].

As to `CCOP(=S)(OCC)SCSP(=S)(OCC)OCC`, the “activity change, negative = inhibition” value was -2.66%.

In the case of `CCS(=O)(=O)CCSP(=O)(OC)OC`, the “activity change, negative = inhibition” value is -16.3%.

As for `O=C1CN2CCOC2(c2ccccc2Cl)c2cc(Cl)ccc2N1` (stereo unspecified), the “activity change, negative = inhibition” value was -17.7% [at 42.5 µM].

For `CCOP(=O)(N=C1SCCS1)OCC`, the “activity change, negative = inhibition” value was 23.9%.

On to `COc1cccc2c1cc([N+](=O)[O-])c1c(C(=O)O)cc3c(c12)OCO3`, for which the Potency was 1540 nM (active).

With `CC(C)(C)C(=O)C(Oc1ccc(Cl)cc1)n1cncn1` (stereo unspecified), the “activity change, negative = inhibition” value was 9.08%.

On to `CC(=O)CC(c1ccc(Cl)cc1)c1c(O)c2ccccc2oc1=O` (stereo unspecified), for which the “activity change, negative = inhibition” value is 0%.

`CC(=O)C(Cl)Cl`: the “activity change, negative = inhibition” value was -2.53%.

Take `ClC(Cl)C(Cl)Cl`: the “activity change, negative = inhibition” value is -13.8%.

Take `COc1cc(OC)nc(Sc2cccc(Cl)c2C(=O)O)n1`: the “activity change, negative = inhibition” value was -4.69%.

Take `COc1cc(OC)nc(NC(=O)NS(=O)(=O)c2ncccc2OCC(F)(F)F)n1`: the “activity change, negative = inhibition” value is 13.1%.

Turning to `[O]=[Cd]`, the “activity change, negative = inhibition” value is 0.678%.

Take `C=CCC1=C(C)[C@@H](OC(=O)[C@@H]2[C@@H](C=C(C)C)C2(C)C)CC1=O`: the “activity change, negative = inhibition” value was -11.9%.

On to `N#CCNCC#N`, for which the “activity change, negative = inhibition” value was -2.2%.

In the case of `CCCSC(=O)Cl`, the “activity change, negative = inhibition” value was 15%.

Regarding `CCC(Cl)[N+](=O)[O-]` (stereo unspecified), the “activity change, negative = inhibition” value is -5.7%.

As for `O=[N+]([O-])c1cc(Cl)c(Cl)c(Cl)c1`, the “activity change, negative = inhibition” value was 19.3%.

Consider `CC(C)NCC(O)c1ccc(N)c(C#N)c1` (stereo unspecified), for which the “activity change, negative = inhibition” value is -9.23% [at 42.5 µM].

On to `Cc1cc(C)nc(Nc2ccccc2)n1`, for which the “activity change, negative = inhibition” value is 2.81%.

`Cc1ncsc1CCCl`: the “activity change, negative = inhibition” value was 14.2% [at 42.5 µM].

For `CNC(=O)Oc1cccc(C(C)C)c1`, the “activity change, negative = inhibition” value was 0%.

For the compound `N#Cc1ccncc1`, the “activity change, negative = inhibition” value is 51.6%.

As for `CCC(C)n1c(=O)[nH]c(C)c(Br)c1=O` (stereo unspecified), the “activity change, negative = inhibition” value was -24.1%.

In the case of `O=C(Oc1ccc(Br)cc1)N1CCN2CCC1CC2`, the “activity change, negative = inhibition” value was -21%.

For `CCOP(=S)(OCC)Oc1nc(Cl)n(C(C)C)n1`, the “activity change, negative = inhibition” value was 14.3%.

For the compound `CC(=O)CCc1ccc2c(c1)OCO2`, the “activity change, negative = inhibition” value is 11.9%.

The target of a further assay is Estrogen receptor beta (Homo sapiens) (UniProt Q92731). Description: qHTS assay to identify small molecule agonists of the estrogen receptor beta (ER-beta) signaling pathway (AID 1259377; active = well fitted activation curve with a large enough effect in the signal ratio in the repeat runs, not every such curve was filed as active; the % refers to the signal ratio). Conditions: ER-beta-UAS-bla HEK293T, beta-lactamase FRET ratio, 16 h; series mostly up to 92.4 µM; activation: at the top concentration. The method, boiled down: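 Measured by fluorescence intensity from a B/G FRET beta-lactamase substrate (2 h, room temperature) in ER-beta-UAS-bla HEK293T cells treated with DMSO-dissolved compounds for 16 hr at 37C and 5% CO2.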
Estrogen receptor beta (Homo sapiens), sequence (Q92731 whole entry, looked up): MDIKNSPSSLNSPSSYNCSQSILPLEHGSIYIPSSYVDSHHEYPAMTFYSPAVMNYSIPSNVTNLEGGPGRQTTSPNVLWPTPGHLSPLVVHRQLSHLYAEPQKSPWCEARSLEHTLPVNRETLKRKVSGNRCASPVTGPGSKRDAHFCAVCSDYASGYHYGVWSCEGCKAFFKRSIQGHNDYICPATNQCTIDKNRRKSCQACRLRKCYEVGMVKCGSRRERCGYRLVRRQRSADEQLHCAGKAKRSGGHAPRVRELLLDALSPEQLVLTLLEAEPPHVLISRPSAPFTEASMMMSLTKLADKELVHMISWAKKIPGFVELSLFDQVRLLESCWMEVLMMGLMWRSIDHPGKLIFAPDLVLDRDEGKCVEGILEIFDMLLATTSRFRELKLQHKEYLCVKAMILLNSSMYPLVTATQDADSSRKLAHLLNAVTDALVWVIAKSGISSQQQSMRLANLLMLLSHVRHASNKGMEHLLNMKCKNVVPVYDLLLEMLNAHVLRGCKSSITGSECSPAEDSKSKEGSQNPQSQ
Consider `CCC1(c2ccccc2)C(=O)NC(=O)NC1=O`, for which the “activation” value was -0.0584%.

For `COC(=O)c1ccccc1S(=O)(=O)NC(=O)Nc1nc(C)cc(C)n1`, the “activation” value was 0.0369%.

On to `COc1cc(OC)nc(NC(=O)NS(=O)(=O)c2ncccc2C(=O)N(C)C)n1`, for which the “activation” value was 2.65%.

Regarding `Clc1cccc(N2CCNCC2)c1`, the “activation” value is -0.795% [at 42.5 µM].

Consider `CCOP(=S)(OCC)SCSP(=S)(OCC)OCC`, for which the “activation” value was 0.524%.

Take `CCOP(=O)(N=C1SCCS1)OCC`: the “activation” value was -1.63%.

As for `N#CC(CCc1ccc(Cl)cc1)(Cn1cncn1)c1ccccc1` (stereo unspecified), the “activation” value was -8.43%.

On to `COc1cccc2c1cc([N+](=O)[O-])c1c(C(=O)O)cc3c(c12)OCO3`, for which the “activation” value is -2.92%.

Consider `CC(C)(C)C(=O)C(Oc1ccc(Cl)cc1)n1cncn1` (stereo unspecified), for which the “activation” value is 0.0489%.

Turning to `CC(=O)CC(c1ccc(Cl)cc1)c1c(O)c2ccccc2oc1=O` (stereo unspecified), the “activation” value was -0.545%.

Consider `ClC(Cl)C(Cl)Cl`, for which the “activation” value is -1.22%.

For `N#CCNCC#N`, the “activation” value was 9.24%.

With `CCCSC(=O)Cl`, the “activation” value was 0.0684%.

Take `CCC(Cl)[N+](=O)[O-]` (stereo unspecified): the “activation” value was -2.59%.

On to `O=[N+]([O-])c1cc(Cl)c(Cl)c(Cl)c1`, for which the “activation” value was -0.613%.

Take `Nc1cc2c3c(c1)C(c1ccccc1)=N[C@@H](NC(=O)c1cccnc1)C(=O)N3CC2`: the “activation” value was -0.207%.

Turning to `CC(C)NCC(O)c1ccc(N)c(C#N)c1` (stereo unspecified), the “activation” value was -0.599% [at 42.5 µM].

Take `Cc1ncsc1CCCl`: the “activation” value was 0.711% [at 42.5 µM].

For `N#Cc1ccncc1`, the “activation” value was 4.38%.

With `CCC(C)n1c(=O)[nH]c(C)c(Br)c1=O` (stereo unspecified), the “activation” value was 4.17%.

For the compound `Fc1ccc(C2(Cn3cncn3)OC2c2ccccc2Cl)cc1` (stereo unspecified), the “activation” value is -3.52%.
